Among the data in PubChem BioAssay (NCATS) are max response, outcome and Potency values, retold here.

One assay relates to CRL-7250. Kind of assay: Cytotoxic Profiling of Annotated Libraries Using Quantitative High-Throughput Screening (AID 1296008). Further: potency means the concentration at half of the fitted maximal effect. On max response: on the % scale 0 is the no-effect control and ±100 the full control effect. As to conditions: Five cell lines viability, CellTiter-Glo ATP luminescence, 48-72 h; max response: active compounds read low. The essentials:
(§1)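 Cytotoxicity was measured as CellTiter-Glo ATP luminescence, read after 10 min at room temperature. Compound treatment of the cells lasted 48 or 72 hr at 37 degrees Celsius in a qHTS format.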
A general note: ATP-based viability assays read luminescence as a measure of living cells.

A further assay deals with HEK293. Described as above. As to conditions: Five cell lines viability, CellTiter-Glo ATP luminescence, 48-72 h; max response: active compounds read low. The essentials:
as §1

The subject of a further assay is KB-3-1. The description is as above. As to conditions: Five cell lines viability, CellTiter-Glo ATP luminescence, 48-72 h; max response: active compounds read low. In a few lines:
as §1

For the next assay, the system named is NIH3T3. The assay is described as above. As to conditions: Five cell lines viability, CellTiter-Glo ATP luminescence, 48-72 h; max response: active compounds read low. The essentials: as §1
The test system of the next assay is HEK293T. Kind of assay: qHTS assay to identify novel small-molecules to repurpose for Merkel cell carcinoma treatment (AID 1296009). As to conditions: MCC and control cell lines, CellTiter-Glo viability, 72 h; at 44.8 µM (top of the series) unless noted. The essentials: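 Cell viability measured by CellTiter-Glo following 72 hr compound treatment at 37 degree celsius, with NPC and MIPE libraries tested in 8- and 11-point concentration series.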
(In general: Quantitative high-throughput screening tests each substance at several concentrations.)

Another assay deals with HaCat. Kind of assay: Cytotoxic Profiling of Annotated Libraries Using Quantitative High-Throughput Screening (AID 1296008). Further: potency means the concentration at half of the fitted maximal effect. On max response: on the % scale 0 is the no-effect control and ±100 the full control effect. As to conditions: Five cell lines viability, CellTiter-Glo ATP luminescence, 48-72 h; max response: active compounds read low. In a few lines:
as §1

Inconclusive results are not listed. Values without a mark were called inactive. The source made the active and inactive calls. The call rests on the fitted dose curve; in most records, active means well fitted inhibition curve with a large enough effect; inconclusive means small, poorly fitted or top-dose-only effect; inactive means flat fitted curve, though single readings scatter.
Further: nearly all actives have a fitted effect of over 60% in size.

Turning to `Cc1oc2ccccc2c1CNC(=O)NCc1cccs1`, the max response was 1.28% in the assay on CRL-7250, -27.1% with HEK293, -11.8% in the assay with KB-3-1 and -4.16% in the assay with NIH3T3.
Take `O=C1CCC(=O)N(O)CCCCCNC(=O)CCC(=O)N(O)CCOCCNC(=O)CCC(=O)N(O)CCCCCN1`: the max response with CRL-7250 is -5.63%; in the assay with HEK293, 1.01%. For the same molecule, the call with KB-3-1 and in the assay on NIH3T3 was inactive.
As for `CC1CCC2(C(=O)O)CCC3(C)C(=CCC4C5(C)CCC(OC(=O)/C=C/c6ccccc6)C(C)(C)C5CCC43C)C2C1C` (configuration not stated), in the assay with CRL-7250, the outcome was inactive. Further, the figures for the max response in the assay on HEK293, with KB-3-1 and in the assay with NIH3T3 were -4.63%, 3.54% and -3.46%, respectively.
Take `C[C@@H]1O[C@@H](O[C@H]2[C@H](O[C@H]3CC[C@@]4(C)C(CC[C@]5(C)C4CC=C4[C@@H]6CC(C)(C)CC[C@]6(C(=O)O[C@@H]6OC[C@H](O)[C@H](O)[C@H]6O[C@@H]6O[C@@H](C)[C@H](O[C@@H]7O[C@H](CO)[C@@H](O)[C@H](O)[C@H]7O)[C@H](O)[C@H]6O)[C@H](O)C[C@]45C)C3(C)C)O[C@H](CO)[C@@H](O[C@@H]3OC[C@@H](O)[C@H](O)[C@H]3O)[C@@H]2O)[C@H](O)[C@H](O)[C@H]1O` (some centres not stated): the outcome in the assay on CRL-7250 and in the assay with KB-3-1 was inactive. The max response in the assay on HEK293 is 4.66%; in the assay on NIH3T3 it was -3.79%.
Turning to `CC1(C)CC[C@]2(C(=O)O)CC[C@]3(C)C(=CCC4[C@@]5(C)C[C@@H](O)[C@H](O)C(C)(C)C5CC[C@]43C)C2C1` (some centres not stated), the call in the assay on CRL-7250, in the assay with HEK293 and in the assay on KB-3-1 was inactive. For the same molecule, the max response with NIH3T3 is 4.86%. Also, in the assay with HEK293T, the outcome is “inactive [at 17.4 µM]”.
`Cc1cc(=O)oc2c(C=O)c(O)ccc12`: the max response with CRL-7250 was 0.427%; with NIH3T3, -0.325%. Moreover, the call with HEK293, with KB-3-1 and in the assay on HEK293T was inactive.
As for `COc1cc(N)c(Cl)cc1C(=O)NC[C@@H]1CCN2CCC[C@@H]12`, the max response with CRL-7250 was -16.7%; in the assay with HEK293, -3.94%; with KB-3-1 it was -4.24%; in the assay with NIH3T3 it was -6%.
Turning to `CC1=C(C(=O)O)/C(=C\CO[C@@H]2O[C@H](CO)[C@@H](O)[C@H](O)[C@H]2O)C(OC(=O)/C=C\c2ccc(O)cc2)C1` (some centres not stated), the max response in the assay with CRL-7250 is 3.65%; with NIH3T3, -21.6%. The call with HEK293 and with KB-3-1 was inactive. For the same molecule, the outcome in the assay on HEK293T was “inactive [at 17.4 µM]”.
For `COc1c2ccoc2cc2oc(CO[C@@H]3O[C@H](CO)[C@@H](O)[C@H](O)[C@H]3O)cc(=O)c12`, the max response is -0.0339% in the assay with CRL-7250, 1.44% in the assay on HEK293, -1.43% in the assay on KB-3-1 and -8.92% in the assay with NIH3T3.
As for `CCCN1CCN(c2ccc(C(=O)NC3(C(=O)NCC#N)CCCCC3)cc2)CC1`, the max response with CRL-7250 is -0.563%; in the assay on HaCat, -5.96%; with KB-3-1, -7.48%; in the assay with NIH3T3 it was 1.62%.
For `COc1ccc(CN2C(=O)C(=O)c3cc(S(=O)(=O)N4CCC[C@H]4COc4cccnc4)ccc32)cc1`, the molecule was classed as inactive in the assay on CRL-7250, with HEK293, in the assay with KB-3-1, in the assay on NIH3T3 and in the assay with HEK293T.
For the molecule `C=C1C(=O)OC2C1CCC(=C)C1CC(OC(C)=O)C(=C)C12` (configuration not stated), the Potency in the assay on CRL-7250 was 18.4 µM (active). The results for the max response with HaCat and with KB-3-1 were -12% and 1.53%, respectively.
Take `CC1CCC2(OC1)OC1CC3C4CCC5C[C@@H](O[C@@H]6O[C@H](CO[C@@H]7OC[C@@H](O)[C@H](O)[C@H]7O)[C@H](O)[C@H](O)[C@H]6O)CC[C@]5(C)C4CC[C@]3(C)C1C2C` (some centres not stated): the max response was -3.87% in the assay on CRL-7250 and 9.78% with KB-3-1. In addition, the result with HEK293 and in the assay on NIH3T3 was inactive. Also, in the assay with HEK293T, the outcome is “inactive [at 17.4 µM]”.
Regarding `C=C(C)C1CCC2(C(=O)O[C@@H]3O[C@H](CO[C@@H]4O[C@H](CO)[C@@H](O)[C@H](O)[C@H]4O)[C@@H](O)[C@H](O[C@@H]4O[C@@H](C)[C@H](O)[C@@H](O)[C@H]4O)[C@H]3O)CCC3(C(=O)O)C(CCC4C5(C)CCC(O)C(C)(C)C5CCC43C)C12` (some centres not stated), the molecule was classed as inactive with CRL-7250, in the assay with HEK293, in the assay on KB-3-1 and in the assay with NIH3T3. In addition, the outcome with HEK293T was “inactive [at 9.27 µM]”.
On to `Cc1cc(C(=O)N2Cc3cnn(C)c3Nc3ccccc32)ccc1CNC(=O)N1CCC[C@H]1C(=S)N1CCCN(C)CC1`, for which the values for the max response in the assay with CRL-7250, with HaCat and in the assay with KB-3-1 were 2.05%, -21.4% and 2.82%, respectively.
For the molecule `CC1=C(C)C(=O)OC(C(C)C2CCC3C4CC=C5CC(OC6OC(COC7OC(CO)C(O)C(O)C7O)C(O)C(O)C6O)CC(O)C5(C)C4CCC23C)C1` (configuration not stated), the max response with CRL-7250 is -1.46%; in the assay with HaCat it was -17.7%; in the assay on KB-3-1, 8.05%; in the assay with NIH3T3 it was 3.09%.
For `C=C1CCC2C(C)(COC(C)=O)CCCC2(C)C1CCC(C)CC(=O)O` (configuration not stated), the max response was -3% in the assay on CRL-7250 and 8.96% in the assay with KB-3-1. Moreover, the result in the assay on HEK293, in the assay on NIH3T3 and with HEK293T was inactive.
`O=C(/C=C/c1ccc(O)cc1)OC1[C@H](O)CC(O)(C(=O)O)C[C@H]1O` (some centres not stated): the max response in the assay on CRL-7250 is -9.1%; with HaCat it was 1.01%; with KB-3-1, 2.34%; with NIH3T3, -9.08%.
Turning to `CCc1c(C)nc2c(-c3cnn(-c4cc(CO)ccn4)c3)c[nH]n2c1=O`, the max response in the assay with CRL-7250 was -0.312%; in the assay with KB-3-1, -1.88%; in the assay on NIH3T3, -6.61%. Also, the molecule was called inactive with HEK293 and in the assay on HEK293T.
`CC1(C)C[C@H](O)C[C@@]2(C)OC(=O)C=C12`: the results for the max response in the assay with CRL-7250 and in the assay on NIH3T3 were 1.12% and 2.91%, respectively. The call in the assay on HEK293 and in the assay on KB-3-1 was inactive. Moreover, the outcome with HEK293T is “inactive [at 92 µM]”.
